We go through 21 compounds from PubChem BioAssay (EPA / NIEHS).

A short description of test [1]: CCTE_Harrill_HTTr_Viability_MCF7: CCTE's 6-hour Cell Viability Assessment for the High-Throughput Transcriptomics (HTTr) Platform, in MCF-7 cells cultured in DMEM + 10% fetal bovine serum, Harrill Lab (AID 2284010). An outline of the steps:
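Cells were dosed with chemicals in an eight-point dilution series, imaged 6 hours later for propidium iodide uptake, and the endpoint was analyzed by bidirectional fitting against DMSO as negative control.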

Test [2] is described as follows: CCTE_Harrill_HTTr_Apoptosis_MCF7: CCTE's 6-hour Apoptosis Assessment for the High-Throughput Transcriptomics (HTTr) Platform, in MCF-7 cells cultured in DMEM + 10% fetal bovine serum, Harrill Lab (AID 2284011). In outline: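 High-content imaging of CellEvent Caspase 3/7 Green signal follows a six-hour exposure, with eight concentrations per chemical. MCF-7 cells grown in DMEM plus 10% fetal bovine serum; activity fitted in both directions against DMSO.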

Test [3] in a line: CCTE_Harrill_HTTr_CellCount_MCF7: CCTE's Cell Proliferation Assessment for the High-Throughput Transcriptomics (HTTr) Platform, Harrill Lab (AID 2284012; active means hit-call score of the fitted dose curve at least 0.9, where 1 is the maximum;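 further: count of Hoechst-stained nuclei per well by high-content imaging in MCF-7 cells; cells exposed to compound for six hours; intended direction is loss of nuclei count meaning fewer cells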). An outline of the steps:
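Chemicals in eight-point dilution series are added to MCF-7 cells for six hours, nuclei are stained with Hoechst and imaged, and per-well nuclei counts are fitted in both directions relative to DMSO controls.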

Test [4] is described as follows: CCTE_Shafer_MEA_dev_per_burst_spike_percent: CCTE's Neural Network Formation Assay for Percent of Spikes in a Burst, Shafer Lab (AID 2284032).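 Further: fitted as a decrease in burst spike percentage below DMSO baseline.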 In outline: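 Rat primary cortical neurons on 16-electrode MEA wells, dosed from plating day 0 for 12 days with renewal on DIV 5 and 9; spikes-in-bursts percentage averaged over bursting electrodes, collapsed as AUC across days 5, 7, 9, 12; loss direction versus DMSO.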

The nature of test [5]: CCTE_Deisenroth_AIME_384WELL_CTox_Active: Cytotoxicity Assessment (CTOX) in CCTE's 384-well Estrogen Receptor Transactivation Assay with AIME metabolic competence (metabolism positive), Deisenroth Lab (AID 2284037; active means hit-call score of the fitted dose curve at least 0.9, where 1 is the maximum;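 further: chemicals first conditioned 2 h by alginate-bound induced rat liver S9 before cells; activity means signal loss indicating cell death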). An outline of the steps: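 Chemicals pre-incubated 2 hours with alginate-immobilised phenobarbital/beta-naphthoflavone-induced male Sprague Dawley rat liver S9, then conditioned medium applied 24 hour to VM7Luc4E2 cells. Viability by fluorogenic protease substrate; 10-point series 0.002 - 200 uM.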

The structures appear in SMILES notation. Results filed as inconclusive are left out. Some compounds were tested as several samples or in several runs, with calls that do not always agree. The source made the active and inactive calls. How the source made its calls, unless noted: active means hit-call score of the fitted dose curve at least 0.9, where 1 is the maximum; inactive means score below 0.9.

`O=C(/C=C/C=C/c1ccc2c(c1)OCO2)N1CCCCC1`: the result in test [1] and in test [2] was inactive.

`CC(=O)NS(=O)(=O)c1ccc(N)cc1`: the result in test [1], in test [2] and in test [3] was inactive.

Turning to `OC1CCCCCCCCCCC1`, the outcome in test [1], in test [2] and in test [3] was inactive.

For `CCCCCCCC/C=C\CCCCCCCC(=O)O`, the outcome in test [1], in test [2] and in test [3] was inactive.

Take `O=Cc1ccc(CO)o1`: the outcome in test [1] and in test [2] was inactive.

Take `[Cl][Nd]([Cl])[Cl]`: the result in test [1] and in test [2] was inactive.

On to `CC1(C)[C@H]2CC[C@]1(C)C(=O)C2`, for which the result in test [1], in test [2] and in test [3] was inactive.

On to `C1CN(SSN2CCOCC2)CCO1`, for which the outcome in test [1], in test [2] and in test [3] was inactive.

With `C[C@]12CCC(=O)C=C1CC[C@@H]1[C@@H]2C(=O)C[C@@]2(C)[C@H]1CC[C@]2(O)C(=O)CO`, the result in test [1], in test [2] and in test [3] was inactive.

Regarding `Cc1ccccc1C`, the outcome in test [1] and in test [2] was inactive.

For `CN(C)c1ccc(C(=N)c2ccc(N(C)C)cc2)cc1`, the result in test [1], in test [2] and in test [3] was inactive. Moreover, the AC50 (commonly the concentration giving half of the maximal activity seen) in test [2] was 40.5 µM (active); in test [4] it was 1.92 µM (active); in test [5], 100 µM (active).

For the compound `CC(=O)OCC(=O)[C@@]12N=C(C)O[C@@H]1C[C@H]1[C@@H]3CCC4=CC(=O)C=C[C@]4(C)[C@H]3[C@@H](O)C[C@@]12C`, the result in test [1], in test [2] and in test [3] was inactive.

Regarding `Cn1c([N+](=O)[O-])cnc1COC(N)=O`, the result in test [1] and in test [2] was inactive.

`CCCCCCC(O)CO` (stereo unspecified): the result in test [1], in test [2] and in test [3] was inactive.

In the case of `Cc1cnc(NC(=O)C2=C(O)c3ccccc3S(=O)(=O)N2C)s1`, the outcome in test [1] and in test [2] was inactive.

Turning to `CCCCCCCCCCCCCCCC(=O)OCC`, the outcome in test [1], in test [2] and in test [3] was inactive.

As to `O=c1[nH]nc(-c2ccc([N+](=O)[O-])o2)o1`, the outcome in test [1] and in test [2] was inactive.

For the compound `O=C1C=CC(=O)O1`, the outcome in test [1] and in test [2] was inactive.

For the compound `COc1ccc(C(Cl)=C(c2ccc(OC)cc2)c2ccc(OC)cc2)cc1`, the outcome in test [1] and in test [2] was inactive.

Regarding `Cc1cc(=O)n(-c2ccccc2)n1C`, the result in test [1] and in test [2] was inactive.

Regarding `CC[C@H]1OC(=O)[C@H](C)[C@@H](O[C@H]2C[C@@](C)(OC)[C@@H](O)[C@H](C)O2)[C@H](C)[C@@H](O[C@@H]2O[C@H](C)C[C@H](N(C)C)[C@H]2O)[C@](C)(O)C[C@@H](C)C(=NOCOCCOC)[C@H](C)[C@@H](O)[C@]1(C)O`, the result in test [1], in test [2] and in test [3] was inactive.
